The text below walks through data of PubChem BioAssay AID1159506 (National Center for Advancing Translational Sciences (NCATS), 2015).

Over roughly 59,000 sequences, the read-out has its median near -0.00055; the lowest 2% begin near -2. Many of the other results were omitted from the sample, so the lowest values are more common in it than they were.

The assay is described as follows: Identification of proteins required for the processing of the EWS-FLI1 nascent transcript.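 Further: robust z of luciferase light less the median z of siRNAs with the same seed.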 To be noted: TC32 Ewing sarcoma NR0B1-luc vs CMV-luc (EWS-FLI1 target promoter against control promoter), 48 h; screened at 20 nM (by protocol). In outline: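 Readout: OneGlo luminescence, 48 h post-transfection, TC32-NR0B1-luc vs TC32-CMV-luc in parallel. siRNA 20 nM final, RNAiMax lipid, 600 cells/well; z-score-MAD transformed, then seed-adjusted.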
In turn, UUUAGGAACCUUGACUAGC against GTF2F2 yielded a seed-corrected z-score of 0.153.
The value for UCACCUACUUCGAUCUUCC against MECOM was -0.295; that for UAUCUUCACUGGGUUCAUG against IRF6 was 2.07; that for AAAAUAAUCGAUGUGAUUU against FOXI3 was -0.41.
The value for AUACUUGACAUCACCAACC against CDKL2 was -0.981.
The value for UGGUGGUCCACCUUGUUAG against F13A1 was -1.25; that for AUGAAGCUCAGUCAGGUCG against TMCC2 was -2.16.
In the case of UAGUAUGAAAAUAGAAGUC against BTBD8, the seed-corrected z-score was 0.167.
The value for UUUUUGGGUUGUGCGAUGG against CLDN8 was -0.531; that for AAUACGAUGACAAUAAGGC against FAM200A was -0.251.
The value for UUAGAGUAAGUAAAUAUCC against RPS18P5 was -0.219.
The figure for UUUGUCAUUACCCGAACUG against RNASE11 is 0.455; for UCCUCGUUCAGCACCCUUC against DNAJB13 it is -0.18; for UGUCAGUAUAGCACAGAUC against EFTUD2 it is -2.05.
UAGAAGAUAGGUGAAGUGA against DNAJC22 registered a seed-corrected z-score of 0.192.
For UCUGGUAUCAGAAAGUUCG against BBS7, the seed-corrected z-score was -0.128.
The value for UUCCAGCCCAUGAGAACCC against DKK2 was 0.436.
The value for UUCAUUCUCUGCAAAAUCC against NSMCE1 was -0.305; that for UCUGUCAUCUUUUUGGGUG against PSMD8 was -4.18; that for UCAGGUAUCUGAGAAUCUC against APOBEC3B was -0.83.
Consider AUCUUGUUCCGCAUGGUCU against AMOTL2, for which the seed-corrected z-score was 0.501.
The figure for UGGUCUAUAGUAUUCAUGC against YTHDF2 is -0.0088; for AACAUCUCCAAUGAUAGGG against NR0B2 it is -2.16.
The value for UCUUGGUACUGGAUGCAGC against LOC645166 was 1.33; that for AUAAAUGAUACGGGUGCUC against TPI1 was -0.201; that for UGAACUUGCACACUUGAGU against KLK7 was 0.253.
The sequence ACUGGUAUUUGACAAGUCC against SGOL2 showed a seed-corrected z-score of -0.0318.
In turn, UAGUUGAGAAGGUCGAAGU against SF3B5 had a seed-corrected z-score of -2.5.
The figure for AGGCUGAUGACUCCUAUCC against SSTR3 is 0.317; for AUUGGAGAGAGGUUCAUUC against YWHAH it is -0.058.
The sequence UAAUCAAUCAUAGAGAUAG against GSTO1 registered a seed-corrected z-score of 0.0812.
The figure for UUUGUGCUGCUUGUUCUCG against ADCK3 is -1.
The figure for AUCUUGGUGAUUUCGCGGC against NDN is -2.11; for UACUGAACUCCAUCUGACU against C1orf198 it is 1.54.
The sequence AACUGGGACUUGUUUUACC against FAM83F yielded a seed-corrected z-score of 0.219.
The value for AGCUGUAUCCAUUAGGGUG against NTSR2 was 0.216; that for UCUGGGUUGAGGUCUACGA against LGALSL was 1.22.
As to AUUCGGAUUUGGGUCGUGC against PCDHGB2, the seed-corrected z-score stood at 0.36.
The value for UAAUGUACUCGUCACACCU against BICD2 was -2.89.
In the case of UGACAUGUCCUCAACAUCA against TMEM91, the seed-corrected z-score turned out to be -1.41.
The figure for UGAUCAUCAGCGGUGAGGC against HMGB3P19 is -1.07; for AAACGAUCAUGGUCUCUGC against COPA it is -3.42; for UGGUCUGCAAAGGUAAUGC against PLRG1 it is 0.251.
The figure for CAGGUAGAACGUGUCGUCC against ENDOG is 0.88.
AAAUAAAACGUACAAAUAC against SCRT1 displayed a seed-corrected z-score of 0.713.
As to UUUCGUAAUAUGCGGCCUC against ASPA, the seed-corrected z-score turned out to be -0.032.
As to UAAGCAGCUUGUAUUGCUC against KIAA0513, the seed-corrected z-score was 0.461.
The value for AUUAACAUAAUCUUGAUCC against CCNL2 was -4.87.
The value for UGUGCGACUGGAGAAUGCG against KRT81 was -0.00183.
As to AAACCUAUUAGUGAGAACA against TRIML1, the seed-corrected z-score was -0.116.
The figure for UUUACGUCCAAAGUAGCAC against SEC23B is -0.0983; for UUCAGUUCGUAAUCUCUCU against FLOT1 it is 0.706.
In turn, AAGAUAAUAAAAACGUAGG against SLC2A14 returned a seed-corrected z-score of 0.0262.
Regarding UGGUAGUACACCUUGCAGC against C1orf111, the seed-corrected z-score was -2.08.
AUACGAUAAGCAGAGGAGG against GLT8D1 gave a seed-corrected z-score of -0.112.
The figure for UUACACUCAAGAAGAUUUC against GPR141 is -0.389.
The value for AAUGAUUGCACUAAUCUUC against IK was -3.4; that for ACAUAUACUGGUAACACUG against SH3GLB1 was -0.404.
The figure for UAUAGCGAAGGGACAAACC against LRRTM3 is 0.0787; for UAAGAUCCGAGUCACUAUC against RPH3AL it is -0.639; for UCCACUAUUACAACAGCCC against SFPQ it is -2.65.
Take AUCGGUAGCAGUGAACAUG against LPP: the seed-corrected z-score is -0.942.
The value for AAAGUACUCCGUAUUUCCC against SLC35D2 was -1.42; that for UCGUUGAUCACAAUUAGCU against ADAM11 was 0.436; that for UAAGGGACAUCUAAGGAAC against MAML1 was -1.38.
The figure for UACAGCUAAACUGUACAGC against ORC6 is -2.09; for UAAUAUCCGGUAAGAAUCC against DDB2 it is -0.365.
The figure for UUUUCGGCGUGUAUCCUCG against CHMP1B is -0.617; for UGUUUGAUCUGUAAAAUGG against C15orf32 it is -1.58; for UUACUUUCUUCAACCAAAG against TRMT6 it is 0.527.
In turn, AUAGUUCCUUUGACUAUGG against IKZF5 registered a seed-corrected z-score of -0.306.
In the case of UAAAGAUUACCUGAGACCG against FBXO36, the seed-corrected z-score is 0.489.
The figure for UGAGAGAUAAUUUUGGGAG against SPDYC is -12.8; for UUUUUAAUGCCUUAUAGUC against TTLL13P it is 1.17.
The value for UUUUCGAUUAAACCUUUUC against C17orf58 was -0.0867; that for UGAGUUUCCACUUCCAGCC against UBQLN4 was -2.2; that for UUUGCAAUGACACGAAGCC against APOL4 was 0.249.
The value for AUUUGGGACACUCAAAGGG against ZBTB48 was -0.672; that for UGACUAAGAACUGUAUCCC against CC2D2B was -2.16; that for UUGACAUUUACUUCAGUUU against TRABD was 0.607.
The sequence AAUCUCACAGGUGAAGUGG against OR2S2 registered a seed-corrected z-score of -0.14.
The figure for AAUGGUAGUAGCGGAAUCG against SLC12A6 is -1.16.
Regarding UUGUCGUUCAGCAAACUCC against ASCC2, the seed-corrected z-score was -2.07.
The sequence UCAAUCAUCCGUGAGUUGC against WBSCR22 had a seed-corrected z-score of 0.315.
Consider UCGGUAAUCCGGGUGAAGC against FGF14-AS2, for which the seed-corrected z-score was -0.163.
The figure for UAACACUUUCAUUCCUGUC against FAM86B1 is -1.15; for UAGGUUAUGAAAUUAAUCA against MAP6D1 it is -2.45; for UCAAUUUUGAGUCCAUUGG against ANKRD46 it is 0.911.
Consider UUCGGACUCAGCUUCUCCA against EXD3, for which the seed-corrected z-score was 0.0948.
The value for AAGCCUCACAGUACUGCGC against NSMCE3 was -2.76.
The figure for AUUGUUAUAGAAGCGGUCU against SPA17 is -0.602; for UUAUGUACCUUGUUACAUU against CD72 it is -0.111; for UUGUGAACAGUUGAGGUGC against OSBP2 it is -0.0205.
The value for UUUCAUCUCCAUCCGGUAG against JPH3 was -0.755; that for UCCCAGUUGUGGAUGAUCC against PLEKHM1 was -0.204.
UCUGCUUUGCAAAUAGCCG against SRD5A1: the seed-corrected z-score is -3.07.
The value for UAUGGGCCGUGGACUCUCA against TPSAB1 was -0.127; that for UAGUUGUCGACGAGCACGC against MUC5AC was -2.79; that for UAUGAAUCCAGAUUGAACU against CXCL1 was 0.898.
The value for AGAUCUAAUAACAAUAAGC against EIF2S3 was -2.28.
The figure for UAUGCUCUCUGAUCGAAUG against ATG16L1 is 0.136.
The sequence CAGAUUCUGACGCUUUGUG against LIMD1-AS1 yielded a seed-corrected z-score of -1.25.
The sequence UUUCUGGUAAAACUCCUCA against HS1BP3 registered a seed-corrected z-score of 0.892.
The figure for UUCUGGUUAGUCAUAUUGG against HDAC1 is -0.41.
The figure for AAUUUUAUCACCCAGAAAC against FCGR2B is 0.134.
The value for UUUCUGGUGACCCUUUUUC against TSG101 was -0.683.
Regarding UAUCUUGAUCUGCCUCUCC against HOXB6, the seed-corrected z-score is 0.291.
The figure for UCCCAUUCCACUGCUACUG against RBMX is -2.45.
UGAUCUAUGAGUACGUCCG against SBNO1 had a seed-corrected z-score of -0.107.
As for UCUAAUUCCAUACUGAUUC against PRKCQ-AS1, the seed-corrected z-score was -0.219.
The value for UGUCCAUCCGUCAUGAUGC against ANKRD60 was 0.777; that for UCGGUUUUCCUCAAAAUGG against SESN1 was 0.94.
The value for UGUAUCCUAAGGUAUCGGC against VWA8 was -0.221.
The value for UCCUUGUAGAGCUUGAUGG against TOP3B was 1.26.
The sequence UAGCUGUUCCUUGUAGUUG against NABP1 showed a seed-corrected z-score of 0.675.
UAUCGUGAAACAGACUUCC against SND1 had a seed-corrected z-score of 0.0523.
The value for UUCUGCAAAGCGCCACAGG against SLC22A31 was -2.24.
The value for UUCGUUCACGGCUAUGACC against CHL1 was 0.202; that for “ACUCUUUUUAAGGUGCUUC against DTX1” was -3.91; that for UUAUUUUGAAUAGCCUUCC against SERBP1 was 1.09.
The value for UGUCUUGUAGAUUUCCACC against TATDN1 was -0.0339; that for UGUCAUAACAGCUCCGCGA against ELK1P1 was -0.141.
Take UAUUUGACUAGGCGACUUC against NET1: the seed-corrected z-score was -2.17.
Turning to UUCGGUAUCGUCUGUAUCC against USP8, the seed-corrected z-score turned out to be -1.37.
In turn, UCUCGUUCAGUUAUCUGCC against HECW2 yielded a seed-corrected z-score of 0.826.
The figure for UGAUUUUCUGCACAAGUCC against NELL2 is 0.658.
The figure for UAUCUUCGUACUCAUUUGG against TNFAIP6 is -2.49.
The value for UAGGGCGCAAGGGUAUGUG against SPDYE3 was -0.136; that for UACAGAUCCGCGAUGUACU against RCN3 was 0.823; that for UCUGGUGGGACUGGUGUUG against ZNF574 was -3.85.
Take UAGACUGUCACGUUGUAUG against SEZ6L: the seed-corrected z-score was 0.278.
The figure for UCAUCAUCUUCUUCGAGGC against DCLRE1A is -2.16.
